Our source for the outcome and AC50 values is PubChem BioAssay (EPA / NIEHS).

Calls of active or inactive are those of the source. How the source made its calls: active means hit-call score of the fitted dose curve at least 0.9, where 1 is the maximum; inactive means score below 0.9.

What all share (conditions): mRNA level, 48 h; actives raise or lower the signal
Read-out in test [1]: Cyclin Dependent Kinase Inhibitor 1A (CDKN1A), CDKN1A (gene 1026)
Put plainly: LTEA_HepaRG_CDKN1A: Life Technologies and Expression Analysis (LTEA) Assay for Cyclin Dependent Kinase Inhibitor 1A (CDKN1A) using HepaRG (AID 2283450). Put shortly: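 Read-out is CDKN1A mRNA by TaqMan qRT-PCR, normalized to three housekeeping genes and fitted in both directions against the DMSO baseline. Human HepaRG cells were treated 48 h with test chemicals up to 100 uM in half-log steps, 0.5% DMSO.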

Read-out in test [2]: Cyclin D1 (CCND1), CCND1 (gene 595)
The test is described as follows: LTEA_HepaRG_CCND1: Life Technologies and Expression Analysis (LTEA) Assay for Cyclin D1 (CCND1) using HepaRG (AID 2283451). Put shortly:
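HepaRG plated 48 h, medium switched to serum-free induction medium, chemicals added in duplicate (top 100 uM, half-log steps, 0.5% DMSO) for 48 h, cells lysed, RNA measured by TaqMan qRT-PCR.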

Read-out in test [3]: catalase (CAT), CAT (gene 847)
The test is described as follows: LTEA_HepaRG_CAT: Life Technologies and Expression Analysis (LTEA) Assay for catalase (CAT) using HepaRG (AID 2283452). Put shortly:
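Expression of CAT was quantified by TaqMan qRT-PCR with ACTB/GAPDH/POLR2A normalization after 48 h chemical exposure of HepaRG. Eight-point half-log series, top 100 uM, in 0.5% DMSO; gain or loss fitted against vehicle.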

Read-out in test [4]: flavin-containing dimethylaniline monooxygenases 3 (FMO3), FMO3 (gene 2328)
The test is described as follows: LTEA_HepaRG_FMO3: Life Technologies and Expression Analysis (LTEA) Assay for flavin-containing dimethylaniline monooxygenases 3 (FMO3) using HepaRG (AID 2283453). Put shortly:
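FMO3 transcript quantified by TaqMan qRT-PCR against three housekeeping genes after 48 h chemical exposure of HepaRG cells. Eight-point half-log series, top 100 uM, 0.5% DMSO vehicle; phenobarbital 1mM induction control; up- or down-regulation fitted.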

Read-out in test [5]: Cytochrome P450 (CYP1A1), CYP1A1 (gene 1543)
Put plainly: LTEA_HepaRG_CYP1A1: Life Technologies and Expression Analysis (LTEA) Assay for Cytochrome P450 (CYP1A1) using HepaRG (AID 2283454). Put shortly:
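HepaRG, 48 h post-plating switched to serum-free induction medium; 8-pt conc-response (top 100 uM, half-log, 0.5% DMSO), duplicates, 48 h. Lysis in RLT, TaqMan qRT-PCR for CYP1A1; gain or loss vs DMSO.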

Read-out in test [6]: CFLAR gene, CFLAR (gene 8837)
Put plainly: LTEA_HepaRG_CFLAR: Life Technologies and Expression Analysis (LTEA) Assay for CFLAR gene using HepaRG (AID 2283455). Put shortly: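 Transcript level by qRT-PCR (normalized to ACTB, GAPDH and POLR2A) after 48 h chemical exposure of HepaRG cells, top concentration 100 uM with half-log steps, 0.5% DMSO vehicle, duplicates; fitted bidirectionally against DMSO baseline.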

Read-out in test [7]: Forkhead box O1 (FOXO1), FOXO1 (gene 2308)
Put plainly: LTEA_HepaRG_FOXO1: Life Technologies and Expression Analysis (LTEA) Assay for Forkhead box O1 (FOXO1) using HepaRG (AID 2283456). Summed up:
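FOXO1 transcript quantified by qRT-PCR after 48 h chemical exposure (top 100 uM, half-log steps, 0.5% DMSO) of HepaRG cells, housekeeping-normalized (ACTB/GAPDH/POLR2A). Changes fitted in both directions relative to vehicle.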

Read-out in test [8]: growth arrest and DNA damage 45 (GADD45A), GADD45A (gene 1647)
The test is described as follows: LTEA_HepaRG_GADD45A: Life Technologies and Expression Analysis (LTEA) Assay for growth arrest and DNA damage 45 (GADD45A) using HepaRG (AID 2283458). Put shortly: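 Transcript induction or loss, quantified by TaqMan qRT-PCR against three housekeeping genes, is the read-out. HepaRG cells received chemicals for 48 h across eight half-log concentrations from 100 uM in 0.5% DMSO; gain and loss fitted relative to DMSO.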

Read-out in test [9]: Forkhead box O3 (FOXO3), FOXO3 (gene 2309)
The test is described as follows: LTEA_HepaRG_FOXO3: Life Technologies and Expression Analysis (LTEA) Assay for Forkhead box O3 (FOXO3) using HepaRG (AID 2283459). Summed up:
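FOXO3 transcript measured by qRT-PCR (normalized to ACTB, GAPDH, POLR2A) after 48 h exposure of HepaRG cells in serum-free induction medium. Duplicates, eight half-log concentrations up to 100 uM, 0.5% DMSO; gain or loss fitted against DMSO.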

Read-out in test [10]: growth arrest and DNA damage 45 (GADD45B), GADD45B (gene 4616)
The test is described as follows: LTEA_HepaRG_GADD45B: Life Technologies and Expression Analysis (LTEA) Assay for growth arrest and DNA damage 45 (GADD45B) using HepaRG (AID 2283461). Summed up:
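HepaRG, ~100,000 cells/well, 48 h plating; serum-free induction medium; cpd 100 uM top, half-log x8, 0.5% DMSO, duplicate, 48 h; lysis in RLT, RNA isolation, qRT-PCR; norm ACTB/GAPDH/POLR2A; bidirectional fit vs DMSO.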

Read-out in test [11]: ABC Transporter (ABCC3), ABCC3 (gene 8714)
The test is described as follows: LTEA_HepaRG_ABCC3: Life Technologies and Expression Analysis (LTEA) Assay for ABC Transporter (ABCC3) using HepaRG (AID 2283462). Summed up:
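Human HepaRG, 48 h dosing, 8-pt half-log series from 100 uM, 0.5% DMSO vehicle, duplicates. ABCC3 mRNA by TaqMan qRT-PCR, housekeeping-normalized; bidirectional curve fit vs DMSO.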

Read-out in test [12]: ABC Transporter (ABCB11), ABCB11 (gene 8647)
Put plainly: LTEA_HepaRG_ABCB11: Life Technologies and Expression Analysis (LTEA) Assay for ABC Transporter (ABCB11) using HepaRG (AID 2283463). Summed up: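 ABCB11 transcript levels quantified by TaqMan qRT-PCR against three housekeeping genes after 48 h chemical exposure of HepaRG cultures. Concentrations up to 100 uM in half-log steps, 0.5% DMSO vehicle; both induction and suppression scored.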

Read-out in test [13]: ABC Transporter (ABCC2), ABCC2 (gene 1244)
Put plainly: LTEA_HepaRG_ABCC2: Life Technologies and Expression Analysis (LTEA) Assay for ABC Transporter (ABCC2) using HepaRG (AID 2283464). Put shortly:
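HepaRG, 48 h post-plating; serum-free induction medium; cpd 8-pt, 100 uM top, half-log, 0.5% DMSO, duplicate, 48 h. Readout: ABCC2 mRNA by qRT-PCR, norm. ACTB/GAPDH/POLR2A. Bidirectional fit vs DMSO baseline.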

Read-out in test [14]: Broad substrate specificity ATP-binding cassette transporter ABCG2 (Homo sapiens) (UniProt Q9UNQ0)
The test is described as follows: LTEA_HepaRG_ABCG2: Life Technologies and Expression Analysis (LTEA) Assay for ABC Transporter (ABCG2) using HepaRG (AID 2283465). Summed up:
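ABCG2 transcript was quantified by TaqMan qRT-PCR against three housekeeping genes in HepaRG cells. Cells were treated in duplicate for 48 h across an 8-point half-log series up to 100 uM, with 0.5% DMSO vehicle. Gain or loss versus DMSO was fit.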

Read-out in test [15]: ATP-citrate lyase (ACLY), ACLY (gene 47)
Put plainly: LTEA_HepaRG_ACLY: Life Technologies and Expression Analysis (LTEA) Assay for ATP-citrate lyase (ACLY) using HepaRG (AID 2283466). Summed up: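 ACLY mRNA quantified by qRT-PCR on Fluidigm arrays against three housekeeping genes, after 48 h chemical treatment of HepaRG cells (top concentration 100 uM, half-log steps, 0.5% DMSO vehicle). Up- or down-regulation fitted relative to DMSO.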

Read-out in test [16]: Peroxisomal acyl-coenzyme A oxidase 1 (ACOX1) gene, ACOX1 (gene 51)
The test is described as follows: LTEA_HepaRG_ACOX1: Life Technologies and Expression Analysis (LTEA) Assay for Peroxisomal acyl-coenzyme A oxidase 1 (ACOX1) gene using HepaRG (AID 2283467). Summed up: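 ACOX1 transcript levels were quantified by TaqMan qRT-PCR against three housekeeping genes after 48 h chemical exposure of differentiated human HepaRG cells. Exposure used eight half-log steps topping at 100 uM, 0.5% DMSO vehicle, in duplicate. Bidirectional curve fits were made relative to DMSO.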

Read-out in test [17]: Alkaline Phosphatase, Placental (ALPP) gene, ALPP (gene 250)
Put plainly: LTEA_HepaRG_ALPP: Life Technologies and Expression Analysis (LTEA) Assay for Alkaline Phosphatase, Placental (ALPP) gene using HepaRG (AID 2283468). Put shortly: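 HepaRG, 48 h plating then 48 h dosing, serum-free induction medium, 0.5% DMSO. 8 conc, half-log, max 100 uM, duplicates. Endpoint: ALPP transcript by qRT-PCR, housekeeping-normalized; gain or loss fitted vs DMSO.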

Read-out in test [18]: Bcl-2 (BAD) gene, BAD (gene 572)
Put plainly: LTEA_HepaRG_BAD: Life Technologies and Expression Analysis (LTEA) Assay for Bcl-2 (BAD) gene using HepaRG (AID 2283469). Put shortly:
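Read-out: qRT-PCR of BAD mRNA, normalized to three housekeeping genes. Human HepaRG cultures got 48 h chemical exposure in 0.5% DMSO, duplicate eight-point half-log series topping at 100 uM. Gain or loss of signal fitted versus DMSO vehicle.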

Read-out in test [19]: ABC Transporter (ABCB1), ABCB1 (gene 5243)
The test is described as follows: LTEA_HepaRG_ABCB1: Life Technologies and Expression Analysis (LTEA) Assay for ABC Transporter (ABCB1) using HepaRG (AID 2283460). Put shortly:
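ABCB1 transcript level measured by TaqMan qRT-PCR against three housekeeping genes after 48 h chemical exposure of differentiated HepaRG cells. Top concentration 100 uM, half-log steps, eight points, 0.5% DMSO vehicle; bidirectional fit relative to DMSO.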

Broad substrate specificity ATP-binding cassette transporter ABCG2 (Homo sapiens), sequence (Q9UNQ0 whole entry, looked up): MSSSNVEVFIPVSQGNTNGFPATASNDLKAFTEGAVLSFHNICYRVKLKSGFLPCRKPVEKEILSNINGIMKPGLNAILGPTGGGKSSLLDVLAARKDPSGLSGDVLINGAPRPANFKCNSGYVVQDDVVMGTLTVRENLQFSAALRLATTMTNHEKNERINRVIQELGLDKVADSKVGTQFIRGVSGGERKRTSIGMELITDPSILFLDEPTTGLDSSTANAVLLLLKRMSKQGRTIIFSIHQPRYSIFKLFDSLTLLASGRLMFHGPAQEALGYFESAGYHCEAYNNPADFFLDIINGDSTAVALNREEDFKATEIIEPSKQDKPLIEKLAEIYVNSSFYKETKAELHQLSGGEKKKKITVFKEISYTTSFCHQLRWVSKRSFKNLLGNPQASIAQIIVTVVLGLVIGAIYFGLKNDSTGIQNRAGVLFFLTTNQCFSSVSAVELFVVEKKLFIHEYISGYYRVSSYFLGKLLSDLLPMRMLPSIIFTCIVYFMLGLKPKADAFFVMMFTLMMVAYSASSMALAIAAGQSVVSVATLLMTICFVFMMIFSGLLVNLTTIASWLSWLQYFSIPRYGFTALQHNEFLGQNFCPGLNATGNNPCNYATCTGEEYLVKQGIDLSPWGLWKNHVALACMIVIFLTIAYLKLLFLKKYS

`N#CN=C1SCCN1Cc1ccc(Cl)nc1`: the call in test [1], in [2], in [3], in test [4], in test [5] and in [6] was inactive. The compound was called inactive in test [7], in test [8], in test [9], in test [10], in test [11] and in [12]. Further, the compound was called inactive in [13], in [14], in test [15], in test [16], in test [17] and in test [18].

Turning to `COc1ccc(-c2ccccc2)cc1NNC(=O)OC(C)C`, the result in test [1], in test [2], in test [3], in test [4], in [6] and in test [8] was inactive. Besides, the compound was classed as inactive in [9], in test [19], in test [11], in test [12], in test [13] and in [14]. The compound was called inactive in [15], in test [16], in test [17] and in test [18]. Further, the AC50 in test [5] is 75.1 µM (active).

Consider `CC(C)Oc1cccc(NC(=O)c2ccccc2C(F)(F)F)c1`, for which the outcome in test [1], in [2], in test [3], in test [4], in test [6] and in [8] was inactive. Moreover, the result in test [9], in test [11], in test [12], in [13], in [14] and in [16] was inactive. Also, the result in [17] and in test [18] was inactive. Further, the AC50 was 81.6 µM (active) in test [5] and 50 µM (active) in [19].
